Source: PubChem BioAssay (Tox21)
A number with no mark means an inactive call. Inconclusive results are not listed. Entries that show only a call come without a potency. Active and inactive are the calls of the source. Unless noted, the call rests on the fitted dose curve; in most records, active means well fitted curve in the direction sought with a large enough effect in the repeat runs; inconclusive means weak or mixed curves; inactive means no such curve, though single readings can be large; an effect the other way counts as inactive or inconclusive.

Experiments:
[1] = qHTS assay for small molecules that induce genotoxicity in human embryonic kidney cells expressing luciferase-tagged ATAD5 (AID 651632); further: nearly all actives have a fitted effect of over 15% in size
How it was run: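 ATAD5-luc HEK293T, 2,000 cells/well; cpd or DMSO pin-transferred; 16 hr, 37C/5% CO2; Amplite 30 min RT; luminescence.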

[2] = qHTS assay for small molecules that induce genotoxicity in human embryonic kidney cells expressing luciferase-tagged ATAD5 - cell viability (AID 651634; calls by dose curve; further: nearly all actives have a fitted effect of over 25% in size; further: potency means the concentration at half of the fitted maximal effect)
How it was run: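 Fluorescence from CellTiter-Fluor, reporting protease activity within live cells, served as the viability read-out. HEK293T cells carrying luciferase-tagged ATAD5 had been treated with compound for 15.5 hr at 37C.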

[3] = qHTS assay for small molecule disruptors of the mitochondrial membrane potential - cell viability (AID 720634; calls by dose curve; further: nearly all actives have a fitted effect of over 20% in size; further: potency means the concentration at half of the fitted maximal effect)
How it was run: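 Cells: HepG2, 2,000/well, attached overnight. Compound 1 hr, 37 C/5% CO2. +m-MPI dye, +CellTiter-Glo 30 min RT. Readout: luminescence (ATP).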

[4] = qHTS assay for small molecule disruptors of the mitochondrial membrane potential (AID 720635); further: potency means the concentration at half of the fitted maximal effect
How it was run: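 HepG2 cells exposed to compound 1 hr at 37C, then Mito-MPS dye 30 min. Ratio read of aggregate (540/590 nm) versus monomer (490/535 nm) fluorescence.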

[5] = qHTS assay to test for compound auto fluorescence at 590 nm (red) in HepG2 cells (AID 720674)
How it was run: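 HepG2 cells, 2,000 per well in MEM with 10% FBS, attached overnight at 37 C, then got 23 nL compound or DMSO. After 1 hr at 37 C, 5% CO2, red fluorescence was read at 540/590 nm against Rose Bengal sodium as reference.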

[6] = qHTS assay to test for compound auto fluorescence at 535 nm (green) in HepG2 cells (AID 720675)
[7] = qHTS assay to test for compound auto fluorescence at 460 nm (blue) in HEK293 cells (AID 720678)
How it was run: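 HEK293, 2,000 cells/well, 10% dialyzed FBS; attach 4-5 hr 37C; pin compound or DMSO; o/n 37C/5% CO2; fluorescence 405/460 nm; triamterene-equivalent units.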

[8] = qHTS assay to test for compound auto fluorescence at 535 nm (green) in HEK293 cells (AID 720680)
[9] = qHTS assay to test for compound auto fluorescence at 460 nm (blue) in HEK293 cell free culture (AID 720681)
How it was run: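 Compounds were added to cell-free DMEM with 10% FBS and fluorescence read directly. The blue channel used 405 nm excitation and 460 nm emission, with triamterene as the reference fluorophore.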

[10] = qHTS assay to test for compound auto fluorescence at 535 nm (green) in HEK293 cell free culture (AID 720682)
How it was run: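 Steps: dispense DMEM/10% FBS into empty wells; pin in compound or DMSO; measure fluorescence at 485/535 nm. Values are fluorescein equivalents.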

[11] = qHTS assay to test for compound auto fluorescence at 590 nm (red) in HEK293 cell free culture (AID 720683)
How it was run: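 Cell-free wells of DMEM with 10% FBS received compound, and intrinsic fluorescence was read at excitation/emission 540/590 nm. Values expressed as equivalence to Rose Bengal sodium.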

[12] = qHTS assay to test for compound auto fluorescence at 590 nm (red) in HepG2 cell free culture (AID 720684)
How it was run: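 Compounds are added to culture medium (MEM, 10% FBS) lacking cells, then fluorescence is read at excitation 540 nm, emission 590 nm, with Rose Bengal sodium as the equivalency standard.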

[13] = qHTS assay to test for compound auto fluorescence at 460 nm (blue) in HepG2 cell free culture (AID 720685)
How it was run: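 Compound (23 nL) or DMSO pinned into cell-free MEM with 10% FBS; blue fluorescence read at 405/460 nm excitation/emission, expressed as auto-fluorescence equivalency to triamterene.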

[14] = qHTS assay to test for compound auto fluorescence at 535 nm (green) in HepG2 cell free culture (AID 720686)
[15] = qHTS assay to test for compound auto fluorescence at 460 nm (blue) in HepG2 cells (AID 720687)
How it was run: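 HepG2 cells in MEM with 10% FBS, attached overnight at 37 C, were exposed to compound or DMSO for 1 hr at 37 C, 5% CO2. Blue fluorescence was read at 405/460 nm, with triamterene as reference fluorophore.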

[16] = qHTS assay to test for compound auto fluorescence at 590 nm (red) in HEK293 cells (AID 720679)
How it was run: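 Intensity at 540nm excitation and 590nm emission is reported as Rose Bengal sodium-equivalent autofluorescence. Measurements followed overnight exposure (37C, 5% CO2) of HEK293 cells, 2,000 per well, to 23 nL compound.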

[17] = target: Glucocorticoid receptor (Homo sapiens) (UniProt P04150); assay: qHTS assay to identify small molecule agonists of the glucocorticoid receptor (GR) signaling pathway (AID 720691; active means well fitted activation curve with a large enough effect in the signal ratio in the repeat runs, not every such curve was filed as active; the % refers to the signal ratio); settings: GR-bla HeLa, beta-lactamase reporter ratio, 18 h; activation: at 62.4 µM (top of the series)
Glucocorticoid receptor (Homo sapiens), sequence (P04150 whole entry, looked up): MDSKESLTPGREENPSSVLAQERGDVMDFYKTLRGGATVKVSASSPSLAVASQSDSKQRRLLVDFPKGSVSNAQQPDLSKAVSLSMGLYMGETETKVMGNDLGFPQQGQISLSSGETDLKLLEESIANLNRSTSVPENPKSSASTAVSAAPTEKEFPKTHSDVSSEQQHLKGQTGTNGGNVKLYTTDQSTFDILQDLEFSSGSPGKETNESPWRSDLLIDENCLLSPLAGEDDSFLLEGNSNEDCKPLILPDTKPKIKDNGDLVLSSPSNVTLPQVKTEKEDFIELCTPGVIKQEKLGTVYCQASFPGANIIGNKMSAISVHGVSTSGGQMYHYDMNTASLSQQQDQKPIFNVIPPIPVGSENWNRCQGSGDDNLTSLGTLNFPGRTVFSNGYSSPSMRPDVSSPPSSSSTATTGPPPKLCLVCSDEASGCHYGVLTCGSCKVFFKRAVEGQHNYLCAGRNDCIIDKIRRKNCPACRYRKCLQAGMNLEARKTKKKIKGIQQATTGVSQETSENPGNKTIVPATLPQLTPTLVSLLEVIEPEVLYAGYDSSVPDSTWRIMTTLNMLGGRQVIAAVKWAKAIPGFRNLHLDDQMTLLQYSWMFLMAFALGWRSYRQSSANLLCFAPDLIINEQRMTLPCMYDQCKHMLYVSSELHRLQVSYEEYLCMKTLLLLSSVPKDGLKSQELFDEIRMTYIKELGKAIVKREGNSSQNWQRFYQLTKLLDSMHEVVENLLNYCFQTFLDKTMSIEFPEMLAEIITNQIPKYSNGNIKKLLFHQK
How it was run: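 Fluorescence intensity from LiveBLAzer B/G FRET substrate (2 h, room temperature) reports beta-lactamase expression driven by the glucocorticoid response element in GR-bla HeLa cells after 18 h compound exposure at 37 C.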

[18] = target: Glucocorticoid receptor (Homo sapiens) (UniProt P04150); assay: qHTS assay to identify small molecule antagonists of the glucocorticoid receptor (GR) signaling pathway (AID 720692; active means well fitted inhibition curve with a large enough effect in the signal ratio in the repeat runs, not every such curve was filed as active; the % refers to the signal ratio)
How it was run: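 HeLa GR-bla cells; cmpd + dex 5 nM final, 18 h 37 C; LiveBLAzer B/G FRET substrate 2 h RT; fluorescence intensity read. Antagonist mode, qHTS.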

[19] = qHTS assay for small molecule agonists of the p53 signaling pathway - cell viability (AID 651633; calls by dose curve; further: nearly all actives have a fitted effect of over 30% in size; further: potency means the concentration at half of the fitted maximal effect)
How it was run: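 p53RE-bla cells were treated with compound for 16 hours at 37 C. Cytotoxicity was then measured as CellTiter-Glo luminescence after 30 min at room temperature.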

CCn1cc[n+](C)c1 (tested in a mixture with another compound)
Potency [1]: inactive
Potency [2]: inactive
Potency [3]: inactive
Potency [4]: inactive
outcome [5]: inactive
Potency [6]: inactive
Potency [7]: inactive
outcome [8]: inactive
Potency [9]: inactive
outcome [10]: inactive
outcome [11]: inactive
outcome [12]: inactive
Potency [13]: inactive
Potency [14]: inactive
Potency [15]: inactive

CSC(C)(C)/C=N/O
Potency [1]: inactive
Potency [2]: inactive
Potency [3]: inactive
Potency [4]: inactive
outcome [5]: inactive
Potency [6]: inactive
Potency [7]: inactive
outcome [16]: inactive
Potency [9]: inactive
outcome [10]: inactive
outcome [11]: inactive
outcome [12]: inactive
Potency [13]: inactive
Potency [15]: inactive
Potency [17]: inactive
Potency [18]: inactive

O=c1c2ccccc2c(=O)c2c1cc(Cl)c1[nH]c3c([nH]c12)c(Cl)cc1c(=O)c2ccccc2c(=O)c13
Potency [1]: inactive
Potency [2]: inactive
Potency [3]: inactive
Potency [6]: inactive
Potency [7]: inactive
outcome [8]: inactive
Potency [9]: inactive
outcome [10]: inactive
outcome [11]: inactive
outcome [12]: inactive
Potency [13]: inactive
Potency [14]: inactive
Potency [15]: inactive
Potency [17]: inactive
Potency [18]: inactive

NC1CCC(CC2CCC(N)CC2)CC1 (stereo not drawn)
Potency [1]: inactive
Potency [19]: inactive
Potency [3]: inactive
Potency [4]: inactive
outcome [5]: inactive
Potency [7]: inactive
outcome [16]: inactive
outcome [8]: inactive
Potency [9]: inactive
outcome [10]: inactive
outcome [11]: inactive
outcome [12]: inactive
Potency [13]: inactive
Potency [14]: inactive
Potency [15]: inactive
Potency [17]: inactive
Potency [18]: inactive

CNC(=O)/C=C(\C)OP(=O)(OC)OC
Potency [1]: inactive
Potency [2]: inactive
outcome [5]: inactive
Potency [6]: inactive
Potency [7]: inactive
outcome [16]: inactive
outcome [8]: inactive
Potency [9]: inactive
outcome [10]: inactive
outcome [11]: inactive
outcome [12]: inactive
Potency [13]: inactive
Potency [15]: inactive
Potency [17]: inactive
Potency [18]: inactive

CCc1cccc(C)c1N(C(=O)CCl)[C@@H](C)COC
Potency [1]: inactive
Potency [2]: inactive
outcome [5]: inactive
Potency [6]: inactive
Potency [7]: inactive
outcome [16]: inactive
outcome [8]: inactive
Potency [9]: inactive
outcome [10]: inactive
outcome [11]: inactive
outcome [12]: inactive
Potency [13]: inactive
Potency [14]: inactive
Potency [15]: inactive

C1=CCC=C1
Potency [19]: inactive
Potency [2]: inactive
Potency [3]: inactive
outcome [5]: inactive
Potency [6]: inactive
outcome [16]: inactive
outcome [8]: inactive
outcome [10]: inactive
outcome [11]: inactive
outcome [12]: inactive
Potency [14]: inactive

S=C=NCCc1ccccc1
Potency [19]: inactive
Potency [3]: inactive
Potency [4]: 38.6 µM (active)
outcome [5]: inactive
Potency [6]: inactive
Potency [7]: inactive
outcome [16]: inactive
outcome [8]: inactive
Potency [9]: inactive
outcome [10]: inactive
outcome [11]: inactive
outcome [12]: inactive
Potency [13]: inactive
Potency [15]: inactive
Potency [17]: inactive

O=C(N[C@@H]1N=C(c2ccccc2F)c2cccc3c2N(CC3)C1=O)c1cc2ccccc2[nH]1
Potency [19]: inactive
Potency [2]: inactive
Potency [3]: inactive
Potency [4]: 8.41 µM (active)
outcome [5]: inactive
Potency [6]: inactive
Potency [7]: inactive
outcome [16]: inactive
outcome [8]: inactive
Potency [9]: inactive
outcome [10]: inactive
outcome [11]: inactive
outcome [12]: inactive
Potency [13]: inactive
Potency [14]: inactive
Potency [15]: inactive

COC(=O)/C=C(\C)OP(=O)(OC)OC
Potency [1]: inactive
Potency [2]: inactive
outcome [5]: inactive
Potency [6]: inactive
Potency [7]: inactive
outcome [16]: inactive
Potency [9]: inactive
outcome [10]: inactive
outcome [11]: inactive
outcome [12]: inactive
Potency [13]: inactive
Potency [15]: inactive
Potency [17]: inactive

[F][Sn]([c]1ccccc1)([c]1ccccc1)[c]1ccccc1
Potency [19]: 3.06 µM (active)
Potency [2]: 0.486 µM (active)
Potency [3]: 19.3 µM (active)
Potency [4]: 0.273 µM (active)
outcome [5]: inactive
Potency [6]: inactive
Potency [7]: inactive
outcome [16]: inactive
outcome [8]: inactive
Potency [9]: inactive
outcome [10]: inactive
outcome [11]: inactive
outcome [12]: inactive
Potency [13]: inactive
Potency [14]: inactive
Potency [15]: inactive

Clc1ccc(C(Cl)(Cl)Cl)cc1Cl
Potency [1]: inactive
Potency [3]: inactive
Potency [4]: 59.8 µM (active)
outcome [5]: inactive
Potency [6]: inactive
Potency [7]: inactive
outcome [16]: inactive
outcome [8]: inactive
Potency [9]: inactive
outcome [10]: inactive
outcome [11]: inactive
outcome [12]: inactive
Potency [13]: inactive
Potency [14]: inactive
Potency [15]: inactive
Potency [17]: inactive

CCCCn1cc[n+](C)c1.[Cl][Fe-]([Cl])([Cl])[Cl]
Potency [2]: inactive
Potency [3]: inactive
Potency [4]: inactive
outcome [5]: inactive
Potency [6]: inactive
Potency [7]: inactive
outcome [8]: inactive
Potency [9]: inactive
outcome [10]: inactive
outcome [11]: inactive
outcome [12]: inactive
Potency [13]: inactive
Potency [14]: inactive
Potency [15]: inactive

CN(C)c1ccc(N)cc1
Potency [19]: inactive
Potency [2]: inactive
Potency [3]: inactive
Potency [4]: 8.42 µM (active)
Potency [6]: inactive
Potency [7]: inactive
outcome [16]: inactive
outcome [8]: inactive
Potency [9]: inactive
outcome [10]: inactive
outcome [11]: inactive
outcome [12]: inactive
Potency [13]: inactive
Potency [15]: inactive

CCCCn1cc[n+](C)c1 (tested in a mixture with another compound)
Potency [2]: inactive
Potency [3]: inactive
Potency [4]: inactive
outcome [5]: inactive
Potency [6]: inactive
Potency [7]: inactive
outcome [16]: inactive
Potency [9]: inactive
outcome [10]: inactive
outcome [11]: inactive
outcome [12]: inactive
Potency [13]: inactive
Potency [14]: inactive
Potency [15]: inactive

N#Cc1sc2c(=O)c3ccccc3c(=O)c=2sc1C#N
Potency [2]: inactive
Potency [3]: 24.3 µM (active)
Potency [4]: 24.3 µM (active)
outcome [5]: inactive
Potency [6]: inactive
Potency [7]: inactive
outcome [16]: inactive
outcome [8]: inactive
Potency [9]: inactive
outcome [10]: inactive
outcome [11]: inactive
outcome [12]: inactive
Potency [13]: inactive
Potency [14]: inactive
Potency [15]: inactive

[Cl-].[Cl-].[Sn+2]
Potency [2]: inactive
outcome [5]: inactive
Potency [6]: inactive
Potency [7]: inactive
outcome [16]: inactive
outcome [8]: inactive
Potency [9]: inactive
outcome [10]: inactive
outcome [11]: inactive
outcome [12]: inactive
Potency [13]: inactive
Potency [14]: inactive
Potency [15]: inactive

CSSC
Potency [19]: inactive
outcome [5]: inactive
Potency [6]: inactive
Potency [7]: inactive
outcome [16]: inactive
outcome [8]: inactive
Potency [9]: inactive
outcome [10]: inactive
outcome [11]: inactive
outcome [12]: inactive
Potency [13]: inactive
Potency [14]: inactive
Potency [15]: inactive

O=[N+]([O-])c1ccc(CCl)cc1
Potency [19]: inactive
Potency [2]: inactive
Potency [3]: inactive
Potency [4]: inactive
outcome [5]: inactive
Potency [7]: inactive
outcome [16]: inactive
outcome [8]: inactive
Potency [9]: inactive
outcome [10]: inactive
outcome [11]: inactive
outcome [12]: inactive
Potency [13]: inactive
Potency [14]: inactive
Potency [15]: inactive
Potency [17]: inactive
Potency [18]: inactive

COC(=O)c1cc(Oc2ccc(Cl)cc2Cl)ccc1[N+](=O)[O-]
Potency [1]: inactive
Potency [2]: inactive
Potency [6]: inactive
Potency [7]: inactive
outcome [8]: inactive
Potency [9]: inactive
outcome [10]: inactive
outcome [11]: inactive
outcome [12]: inactive
Potency [13]: inactive
Potency [14]: inactive
Potency [15]: inactive
Potency [17]: inactive
Potency [18]: inactive
